KB-3-1 tox: kills parental KB-3-1 adenocarcinoma cells | KB-3-1 viability, CellTiter-Glo ATP luminescence, 72 h | Potency, µM (titrated, usually from 46.1 µM), usual class: cytotoxic | 400,000 compounds, 1.4% hits; further: nearly all actives have a fitted effect of over 60% in size
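Multi-concentration cytotoxicity screen in KB-3-1 cells grown in DMEM lacking phenol red with 10% FBS. After 72 h at 37 °C with compound, ATP-dependent luminescence was recorded.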
KB-V1 MDR tox: KB-V1 MDR subline cytotoxicity. KB-V1 MDR cells viability, CellTiter-Glo, 72 h. Potency, µM (top dose mostly 46.1 µM), actives largely listed as cytotoxic. 400,000 compounds, 3.4% hits. AID 1347076; further: nearly all actives have a fitted effect of over 60% in size
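Drug-selected KB-V1 cells, grown in DMEM lacking phenol red with 10% FBS, receive compound titrations; after three days at 37 degrees C, surviving cell ATP is quantified by CellTiter-Glo luminescence and responses normalized and curve-fitted.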
TDP1 cell CPT: growth inhibition of DT40 Tdp1-/-;hTDP1 cells with camptothecin (screen for TDP1 inhibitors); chicken DT40 Tdp1-/-;hTDP1 cells + 20 nM CPT, ATP luminescence, 48 h; Potency, µM (doses to about 46.2 µM), for the others: top-dose activity change, negative = growth inhibition, hits mostly inhibitors; 420,000 compounds, 12% hits; further: nearly all actives have a fitted effect of over 55% in size
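Chicken DT40 Tdp1-/- cells complemented with human TDP1, 400 cells/well, exposed to compounds plus 20 nM camptothecin for at least 48 h at 37 C; viability read as ATP content by CellTiter-Glo luminescence.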
HT1080 IDH1KD tx: HT-1080 IDH1 knockdown cell toxicity (counter line); HT-1080 IDH1 knockdown viability, ATP luminescence, 48 h; Potency, µM (highest dose often 46.1 µM), inactives show at the top dose activity, negative = toxicity, actives largely listed as cytotoxic; 360,000 compounds, 2% hits;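 further: 0% = DMSO wells and -100% = cell-free medium wells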
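In this qHTS, HT-1080 cells depleted of IDH1 are exposed for 48 h at 37 °C to compound titrations. Toxicity is scored from CellTiter-Glo luminescence, with DMSO as full viability and medium alone as none.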
DT40 TDP1 no CPT: qHTS for Inhibitors of human tyrosyl-DNA phosphodiesterase 1 (TDP1): qHTS in cells in absence of CPT; DT40 Tdp1-/- hTDP1 cells, no CPT, ATP luminescence, 48 h; Potency, µM (doses to about 46.2 µM), for inactives: top-dose activity change, negative = growth inhibition, hits mostly inhibitors; 420,000 compounds, 15% hits; further: nearly all actives have a fitted effect of over 55% in size
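Camptothecin absent (DMSO only). Human TDP1-complemented DT40 knockout cells, 400 cells/well, 37 °C for minimum 48 hr; ATP measured via CellTiter-Glo, 30 min dark incubation, luminescence.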
HT1080NT lethal: kills 2HG-producing HT-1080-NT fibrosarcoma cells; HT-1080-NT fibrosarcoma viability, CellTiter-Glo ATP luminescence, 48 h; Potency, µM (highest dose often 46.1 µM), inactives show top-dose activity, negative = less viability, actives largely listed as cytotoxic; 360,000 compounds, 1.6% hits; AID 686970;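 further: NT is the 2HG producing partner of a matched IDH1 knockdown line; 0% = DMSO-treated cells and -100% = media-only wells without cells; nearly all actives have a fitted effect of over 55% in size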
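Luminescent CellTiter-Glo readout after 48 hours of compound exposure at 37 degrees C defined viability of HT-1080-NT cells. Activity was normalized to DMSO wells and cell-free media wells; concentration-response curves were fitted and assigned curve classes.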
* hit, by the source's call. A selection: hits, their analogues and other compounds. The true share with any hit is near 19%. The call rests on the fitted dose curve; in most records, active means well fitted curve in the direction sought with a large enough effect; inconclusive means small, poorly fitted or top-dose-only effect, or another doubt; inactive means no such curve, though single readings can be large; an effect the other way counts as inactive or inconclusive. Unless noted, on the % scale 0 is the no-effect control and ±100 the full control effect; potency means the concentration at half of the fitted maximal effect.

CC1(C)Cc2c(C#N)c(N3CCOCC3)nc(Cc3ccccc3)c2CO1 was read as KB-3-1 tox inconclusive, KB-V1 MDR tox inconclusive, TDP1 cell CPT inconclusive, HT1080 IDH1KD tx -1%, DT40 TDP1 no CPT 21µM* and HT1080NT lethal -3%.
O=C1C=C(c2cccc(OCc3ccccc3)c2)C[C@@H](c2ccc3c(c2)OCO3)C1 was read as KB-3-1 tox inactive, KB-V1 MDR tox inactive, TDP1 cell CPT -29%, HT1080 IDH1KD tx -16%, DT40 TDP1 no CPT -20% and HT1080NT lethal 0%.
`CC(=O)c1cccc(S(=O)(=O)N2CCN(c3nc4cc(C)cc(C)c4cc3C#N)CC2)c1` gave KB-3-1 tox inactive, KB-V1 MDR tox inactive, TDP1 cell CPT 15µM*, HT1080 IDH1KD tx 2%, DT40 TDP1 no CPT inconclusive and HT1080NT lethal 2%.
For Cc1ccc(CN2CCSc3ccc(C(=O)Nc4ccc(Cl)cc4)cc32)cc1 the results were KB-3-1 tox inactive, KB-V1 MDR tox inactive, TDP1 cell CPT 23µM* and DT40 TDP1 no CPT inconclusive.
C[C@]12C(=O)N(c3ccc(Cl)cc3)C(=O)N1[C@H]1c3ccccc3OC[C@@H]1[C@H]2c1ccccc1 was read as KB-3-1 tox inactive, KB-V1 MDR tox inactive, TDP1 cell CPT inconclusive, HT1080 IDH1KD tx -19%, DT40 TDP1 no CPT inconclusive and HT1080NT lethal -13%.
Screening CCOC(=O)N1CCC(NC(=O)c2ccc3c(c2)N(Cc2ccc(F)cc2)C(=O)c2ccccc2S3=O)CC1 (centres undefined) returned KB-3-1 tox inconclusive, KB-V1 MDR tox inconclusive, TDP1 cell CPT 16µM* and DT40 TDP1 no CPT inconclusive.
C#CCOCCOCCOCCNc1nc(N2CCN(C(=O)CCCCCCCCCCNC(=O)Cn3cc(C[C@@H](C)O)nn3)CC2)nc(N2CCN(C(=O)CCCCCCCCCCNC(=O)[C@@H]([C@H](C)CC)n3cc(CCCCCN)nn3)CC2)n1 was read as KB-3-1 tox 23µM*, KB-V1 MDR tox inactive, TDP1 cell CPT 13µM*, HT1080 IDH1KD tx 23µM*, DT40 TDP1 no CPT 5.8µM* and HT1080NT lethal 18µM*.
COc1ccc(N(C)S(=O)(=O)c2cccc3cccnc23)c(OC)c1 was read as KB-3-1 tox inconclusive, KB-V1 MDR tox inconclusive, TDP1 cell CPT inconclusive, HT1080 IDH1KD tx 8.9µM*, DT40 TDP1 no CPT 18µM* and HT1080NT lethal 11µM*.
`COC1=CC(=O)OC(c2ccccc2)C1` (centres undefined) gave KB-3-1 tox inactive, KB-V1 MDR tox inactive, TDP1 cell CPT -1%, HT1080 IDH1KD tx 13%, DT40 TDP1 no CPT 4% and HT1080NT lethal 11%.
For Oc1ccc(/C=N/Nc2nc(N3CCCCCC3)nc(N3CCCCCC3)n2)c(O)c1 the results were KB-3-1 tox inactive, KB-V1 MDR tox inconclusive, TDP1 cell CPT inconclusive, HT1080 IDH1KD tx inconclusive, DT40 TDP1 no CPT inconclusive and HT1080NT lethal inconclusive.
For O=C(Cc1cccc(NC(=O)C2CCCN(C(=O)C3CC3)C2)c1)Nc1ccc(C(=O)N2CCOCC2)cc1 (centres undefined) the results were KB-3-1 tox inactive, KB-V1 MDR tox inactive, TDP1 cell CPT 6%, HT1080 IDH1KD tx 5%, DT40 TDP1 no CPT -3% and HT1080NT lethal 2%.
Screening Cc1cccc(NC(=O)C2C(c3ccccc3)C2(Cl)Cl)c1 (centres undefined) returned KB-3-1 tox inactive, KB-V1 MDR tox inactive, TDP1 cell CPT inconclusive, HT1080 IDH1KD tx -16%, DT40 TDP1 no CPT 13µM* and HT1080NT lethal -2%.
Screening COc1cc(C(=O)NC(=S)Nc2ccccc2N2CCOCC2)cc(OC)c1OC returned KB-3-1 tox inactive, KB-V1 MDR tox inconclusive, TDP1 cell CPT 18µM*, HT1080 IDH1KD tx -26%, DT40 TDP1 no CPT 12µM* and HT1080NT lethal -29%.
COc1cc2ccccc2cc1C(=O)Nc1ccc(Cl)cn1 was read as KB-3-1 tox inactive, KB-V1 MDR tox inactive, TDP1 cell CPT -26%, HT1080 IDH1KD tx -2%, DT40 TDP1 no CPT inconclusive and HT1080NT lethal -1%.
Screening O=C1CSC2(C(=O)N(Cc3ccccc3F)c3ccccc32)N1c1cccc(C(F)(F)F)c1 (centres undefined) returned KB-3-1 tox 18µM* and KB-V1 MDR tox 8.2µM*.
COc1ccc(CNC(=O)c2sc(=O)n(Cc3ccc(-c4ccccc4)cc3)c2C)cc1OC was read as KB-3-1 tox inconclusive, KB-V1 MDR tox 9.2µM*, TDP1 cell CPT 12µM*, HT1080 IDH1KD tx inconclusive, DT40 TDP1 no CPT 12µM* and HT1080NT lethal -11%.
`CC(=O)CCc1c(C)nc2ccc(C)cc2c1Cl` gave KB-3-1 tox inactive, KB-V1 MDR tox inactive, TDP1 cell CPT -8%, HT1080 IDH1KD tx -16%, DT40 TDP1 no CPT 5.2µM* and HT1080NT lethal -23%.
For COc1cccc(C(=O)Nc2cc(-c3cn4cccnc4n3)ccc2C)c1OC the results were TDP1 cell CPT inconclusive and DT40 TDP1 no CPT 16µM*.
COc1ccccc1N1CCN(/N=C/c2ccc(Cl)c([N+](=O)[O-])c2)CC1 was read as KB-3-1 tox inactive, KB-V1 MDR tox inactive, TDP1 cell CPT inconclusive, HT1080 IDH1KD tx -8%, DT40 TDP1 no CPT inconclusive and HT1080NT lethal 3%.
Screening COc1cc(OC)cc(N2C(=O)N(CC(=O)c3ccc(F)cc3)c3ccccc3S2(=O)=O)c1 returned KB-3-1 tox inactive, KB-V1 MDR tox inactive, TDP1 cell CPT -21% and DT40 TDP1 no CPT -19%.
COc1cccc(-c2cc(C(=O)Nc3cc(OC)c(OC)c(OC)c3)no2)c1 was read as KB-3-1 tox inconclusive, KB-V1 MDR tox 3.7µM*, TDP1 cell CPT 12µM*, HT1080 IDH1KD tx inconclusive, DT40 TDP1 no CPT 9.2µM* and HT1080NT lethal inconclusive.
For COc1ccccc1N(CC(=O)NCc1ccco1)S(=O)(=O)c1ccc(C)cc1 the results were KB-3-1 tox inactive, KB-V1 MDR tox inactive, TDP1 cell CPT -21%, HT1080 IDH1KD tx -3%, DT40 TDP1 no CPT -2% and HT1080NT lethal -3%.
Screening O=C(O)C(c1ccccc1)N1CCCC1 (centres undefined) returned KB-3-1 tox inactive, KB-V1 MDR tox inactive, TDP1 cell CPT -3%, HT1080 IDH1KD tx 30%, DT40 TDP1 no CPT -1% and HT1080NT lethal 29%.
For CC(=O)Nc1ccccc1OCC(=O)NCCC1=CCCCC1 the results were KB-3-1 tox inactive, KB-V1 MDR tox inactive, TDP1 cell CPT -20%, HT1080 IDH1KD tx 0%, DT40 TDP1 no CPT inconclusive and HT1080NT lethal 3%.
Screening COc1cc(NC(=S)Nc2ccccn2)c(OC)cc1Cl returned KB-3-1 tox inactive, KB-V1 MDR tox inactive, TDP1 cell CPT -19%, HT1080 IDH1KD tx inconclusive, DT40 TDP1 no CPT inconclusive and HT1080NT lethal -17%.
For NC(c1ccccc1)c1csc(Nc2ccc(C(=O)NCCCO)cn2)n1 (centres undefined) the results were KB-3-1 tox inactive, KB-V1 MDR tox inactive, TDP1 cell CPT -18%, HT1080 IDH1KD tx 0%, DT40 TDP1 no CPT 2% and HT1080NT lethal 5%.
Screening O=C(NC1CC(=O)N(c2ccc(Cl)cc2)C1)c1cccs1 (centres undefined) returned TDP1 cell CPT -25% and DT40 TDP1 no CPT -19%.
